The whole screen tested about 140,000 compounds, of which about 4,300 (3.1%) were called active. Inconclusive results (about 21%) are left out. The sample holds actives, similar compounds and a random draw of the others, so the mix is not that of the screen. A number with no mark means an inactive call.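 The calls were made as follows: active = readout at or below -70, meaning at least 70% loss of cells showing the perinucleolar compartment, a nuclear body marking cancer cells; inconclusive = readout between -30 and a set limit; inactive = the rest.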

The assay can be described thus: High Content Assay for Compounds that inhibit the Assembly of the Perinucleolar Compartment.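 Also: plate controls were DMSO wells for no effect and camptothecin positive control wells for full effect.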 The following applies: PC3M PTB-GFP, PNC prevalence imaging, 16 h; at 10 µM; hits give low values. The procedure, abridged: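 Compounds are pinned in duplicate onto adhered PC3M cells stably expressing GFP-tagged PTB and incubated 16 h at 37 C. Cells are then fixed, nuclei stained with Hoechst, and PNC-positive cells counted.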
On to `Cc1ccc(Cl)cc1N1CCN(C(=O)c2cccc3c(=O)c(C)c(-c4ccccc4)oc23)CC1`, for which the activity change (PNC), negative = inhibition is 2.98%.

`Cc1ccc(S(=O)(=O)/N=C(/Nc2ccccn2)c2ccc(Cl)cc2)cc1`: the activity change (PNC), negative = inhibition is -85% (active). The result for `COc1cc(OC)cc(-c2nc3ccccc3c(=O)n2NC(=O)c2cccnc2Cl)c1` reads -30%; that for `Cc1ccc(S(=O)(=O)N2CCCC2C(=O)OCc2nc3sc(C)c(C)c3c(=O)[nH]2)cc1` (centres undefined), 7.12%. In the case of `CC(C)CCNC(=O)c1cccnc1Sc1ccccc1`, the activity change (PNC), negative = inhibition is 23.2%.

In the case of `CCOC(=O)C(C)Sc1nc2ccccc2c(=O)n1CC1CCCCC1` (centres undefined), the activity change (PNC), negative = inhibition was 0.699%.

On to `CC(C)CC(CO)N1CCN(C(=O)c2ccc(Cl)cc2Cl)CCC1=O` (centres undefined), for which the activity change (PNC), negative = inhibition is -91.5% (active). With `CCOc1ccc(NC(=O)CSc2ncnc3c2sc2ccccc23)cc1`, the activity change (PNC), negative = inhibition is 42.2%. The result for `CCN(CC)S(=O)(=O)c1ccc2[nH]cc(C(=O)NCCc3ccccc3)c(=O)c2c1` reads -4.74%; that for `COc1ccc(/C=N/NC(=O)c2ccccc2)cc1OS(=O)(=O)c1ccccc1`, 45.9%. As for `Cc1nc2ccccc2nc(C)c1=NOCc1ccc(Cl)cc1Cl`, the activity change (PNC), negative = inhibition was -24.9%. Under `COc1ccc(CC(=O)Nc2ccc(C(=O)NC(C)(C)C)cc2)cc1` stands -85% (active). Under `CC(=O)N/C(=C/c1ccc(Cl)cc1)C(=O)NCCc1c[nH]c2ccccc12` stands 19.3%; under `Cc1ccc(C(=O)/C=C/c2c(C)nn(-c3ccccc3)c2Cl)cc1`, -11.1%.

Regarding `CC(CNc1ccc([N+](=O)[O-])cc1)NC(=O)c1ccccc1Br` (centres undefined), the activity change (PNC), negative = inhibition is 3.05%.

Regarding `Cc1nc(-c2ccc(NC(=O)c3cccs3)cc2)cs1`, the activity change (PNC), negative = inhibition was 20.4%. The result for `COc1ccc(C2CC(c3cccs3)=NN2C(=O)COC(=O)c2cc3ccccc3cc2O)cc1OC` (centres undefined) reads -16.9%; that for `COc1ccc(/C=C/C(=O)NC(=S)NN2CCCCC2c2cccnc2)cc1` (centres undefined), -29.3%; that for `CCOC(=O)C1=C(CC)Nc2ccccc2N=C1NC(=O)c1cccc(S(=O)(=O)N2CCCC2)c1`, -114% (active). Regarding `Nc1nc(SCC(=O)NNc2c(Cl)cc(Cl)cc2Cl)n[nH]1`, the activity change (PNC), negative = inhibition is 21.1%. The result for `CCOC(=O)C1C(=O)NC(N2CCN(c3ccccc3)CC2)=NC1c1ccco1` (centres undefined) reads -90% (active). Take `Cc1ccc(OC(=O)CCC(=O)Nc2ccc(Br)cc2)cc1`: the activity change (PNC), negative = inhibition is -25%. The result for `C=C(C)c1cccc(C(C)(C)NC(=O)NC2CCCC2)c1` reads 24%; that for `CCCNC(=O)c1ccccc1NC(=O)CSCc1ccc(OC)cc1`, -26.5%.

Source of the values: PubChem BioAssay AID2417 (National Center for Advancing Translational Sciences (NCATS), 2010).
